Measured values reported in PubChem BioAssay (NCI).
Where “and” joins values, the source holds several entries; their conditions need not be identical. Equal entries are not always repeated. Compounds without any hit were thinned out: in the full panel of roughly 79,000, 15% have a hit. Where a structure was tested more than once in an assay, its records may differ in their call. Calls of active or inactive are those of the source. Rule as the data show it: active = growth inhibition above about 70%; inactive = the rest.

How the values were obtained:
[1] = NCI Yeast Anticancer Drug Screen. Data for the rad50 strain (AID 155);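 also: 0% = growth of vehicle-only cultures of the same strain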; conditions: S. cerevisiae rad50 strain growth inhibition, stronger effect = higher value
Method in brief: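 Growth of the mutant yeast was measured after compound exposure and referenced to vehicle-treated cultures.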

[2] = NCI Yeast Anticancer Drug Screen. Data for the mec2-1 strain (AID 157); conditions: S. cerevisiae mec2-1 strain, stronger effect = higher value
Method in brief: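 Test agents were screened against the mec2-1 yeast strain, with defined DNA repair or cell cycle alteration. Growth was scored as inhibition against vehicle-only controls.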

[3] = NCI Yeast Anticancer Drug Screen. Data for the sgs1 mgt1 strain (AID 161);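 also: 0% = growth of cultures given vehicle only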; conditions: S. cerevisiae sgs1 mgt1 strain, stronger effect = higher value
Method in brief: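 Read-out: growth inhibition vs vehicle controls. Cells: mutant yeast strain deficient in DNA damage repair.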

[4] = NCI Yeast Anticancer Drug Screen. Data for the cln2 rad14 strain (AID 165);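 also: 0% = growth equal to vehicle treated cultures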; conditions: S. cerevisiae cln2 rad14 strain, stronger effect = higher value
Method in brief: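 Growth of compound-exposed yeast (cln2 rad14 genotype) measured and expressed as inhibition relative to vehicle.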

[5] = NCI Yeast Anticancer Drug Screen. Data for the bub3 strain (AID 167); conditions: S. cerevisiae bub3 mutant strain, stronger effect = higher value
Method in brief: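 Whole-cell yeast assay. The mutant strain was incubated with compounds, and growth inhibition was determined by comparison with vehicle-treated cells.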

[6] = NCI Yeast Anticancer Drug Screen. Data for the mlh1 rad18 strain (AID 175); conditions: S. cerevisiae mlh1 rad18 strain growth inhibition, stronger effect = higher value
Method in brief: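 In this whole-cell yeast screen, a strain with altered DNA damage repair is challenged with compound, and its growth is measured against matched vehicle-treated controls.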

[7] = at 5.0 µM (retest, dose inferred, filed as 0.5)
[8] = at 50.0 µM (retest, dose inferred, filed as 5.0)

Measured: growth inhibition

O=C(c1ccccc1)C(c1ccccc1)C(O)c1ccc([N+](=O)[O-])cc1 (configuration not stated)
active: [1]; [8] 89% and 99% | [1]; at 50.0 µM 96% and 98.2% | [2]; [8] 96% and 99% | [2]; at 50.0 µM 98.4% and 99.5% | [3]; [8] 94% and 99% | [3]; at 50.0 µM 97.1% and 98.8% | [4]; [8] 96% and 99% | [4]; at 50.0 µM 94.8% and 99.2% | [5]; [8] 92% and 99% | [5]; at 50.0 µM 95.6% and 98.9% | [6]; [8] 95% and 99% | [6]; at 50.0 µM 96.7% and 99.5%
inactive: [1]; [7] 9% and 2% | [2]; [7] 13% and -8% | [3]; [7] 6% and -14% | [4]; [7] 9% and 3% | [5]; [7] 19% and 1% | [6]; [7] 11% and 6%

O=C(C(c1ccccc1)c1ccccc1)C(c1ccccc1)c1ccccc1
inactive: [1]; [7] 0% | [1]; [8] -12% | [1]; at 50.0 µM 25% | [2]; [7] -6% | [2]; [8] -13% | [2]; at 50.0 µM 0.85% | [3]; [7] -1% | [3]; [8] -18% | [3]; at 50.0 µM 4.8% | [4]; [7] 2% | [4]; [8] -30% | [4]; at 50.0 µM 43.9% | [5]; [7] 0% | [5]; [8] 28% | [5]; at 50.0 µM -6.25% | [6]; [7] 0% | [6]; [8] -4% | [6]; at 50.0 µM 1.55%

CCCCCCCCCCSC(=N)N
52.5% (inactive) and 94.3% (active): [5]; at 50.0 µM
52% (inactive) and 92.1% (active): [6]; at 50.0 µM
active: [1]; [8] 82% and 91% | [2]; [8] 71% and 86% | [3]; [8] 90% and 95% | [5]; [8] 84% and 92% | [6]; [8] 79% and 90%
52.9% (inactive) and 95.7% (active): [1]; at 50.0 µM
inactive: [1]; [7] -141% and 19% | [2]; [7] -48% and -3% | [3]; [7] -54% and 22% | [4]; [7] -50% and 8% | [4]; [8] 49% and 62% | [4]; at 50.0 µM 57.5% and 57.2% | [5]; [7] -47% and 22% | [6]; [7] -134% and 1%
52.5% (inactive) and 96.5% (active): [3]; at 50.0 µM
49.8% (inactive) and 89.2% (active): [2]; at 50.0 µM

Oc1c(Cl)c(Cl)c(Cl)c2ccccc12
active: [1]; [7] 84% | [1]; [8] 95% | [1]; at 50.0 µM 95.5% | [2]; [7] 79% | [2]; [8] 98% | [2]; at 50.0 µM 96.8% | [3]; at 50.0 µM 95.9% | [4]; [8] 94% | [5]; [7] 92% | [5]; [8] 93% | [5]; at 50.0 µM 91.2% | [6]; [7] 87% | [6]; [8] 98% | [6]; at 50.0 µM 96.7%
inactive: [3]; [7] 38% | [3]; [8] 34% | [4]; [7] 39% | [4]; at 50.0 µM 53.4%

O=C(NNC(=O)c1ccccc1O)c1ccccc1O
active: [5]; at 50.0 µM 74.2%
inactive: [1]; [7] 4% | [1]; [8] 14% | [1]; at 50.0 µM 56.1% | [2]; [7] 2% | [2]; [8] 34% | [2]; at 50.0 µM 37.3% | [3]; [7] 8% | [3]; [8] 32% | [3]; at 50.0 µM 61% | [4]; [7] -4% | [4]; [8] -2% | [4]; at 50.0 µM 35.9% | [5]; [7] 2% | [5]; [8] 19% | [6]; [7] 5% | [6]; [8] 33% | [6]; at 50.0 µM 49.8%

O=C(Nc1ccc(Cl)cc1)c1ccccc1O
94.7% (active) and -13.8% (inactive): [2]; at 50.0 µM
85.2% (active) and -12.8% (inactive): [4]; at 50.0 µM
90.8% (active) and 3.8% (inactive): [5]; at 50.0 µM
92.6% (active) and 4.9% (inactive): [1]; at 50.0 µM
89% (active) and -5.25% (inactive): [3]; at 50.0 µM
inactive: [1]; [7] 2% | [1]; [8] 8% | [2]; [7] 2% | [2]; [8] 11% | [3]; [7] 1% | [3]; [8] 33% | [4]; [7] 3% | [4]; [8] 6% | [5]; [7] 8% | [5]; [8] 13% | [6]; [7] 4% | [6]; [8] 9%
97.2% (active) and -0.55% (inactive): [6]; at 50.0 µM

Nc1cc(F)c2c(c1)Cc1ccccc1-2
inactive: [1]; [7] 1% | [2]; [7] -3% | [2]; [8] 60% | [2]; at 50.0 µM 39.2% | [3]; [7] -6% | [4]; [7] 8% | [4]; [8] 32% | [4]; at 50.0 µM 23.7% | [5]; [7] 9% | [6]; [7] 12% | [6]; at 50.0 µM 58.1%
active: [1]; [8] 95% | [1]; at 50.0 µM 84.3% | [3]; [8] 84% | [3]; at 50.0 µM 82.7% | [5]; [8] 92% | [5]; at 50.0 µM 71% | [6]; [8] 97%

COc1c(O)cc2oc3cc(O)c(CC=C(C)C)c(O)c3c(=O)c2c1CC=C(C)C
inactive: [4]; [7] 51% and 42%
active: [1]; [7] 98% | [1]; [8] 89% | [1]; at 50.0 µM 86.8% and 87.2% | [2]; [7] 99% | [2]; [8] 91% and 93% | [2]; at 50.0 µM 89.2% and 90% | [3]; [7] 99% | [3]; [8] 89% | [3]; at 50.0 µM 90.3% and 89.4% | [4]; [8] 83% and 86% | [4]; at 50.0 µM 85.2% and 86.2% | [5]; [7] 98% | [5]; [8] 87% and 86% | [5]; at 50.0 µM 86.1% and 87% | [6]; [7] 99% and 98% | [6]; [8] 81% and 87% | [6]; at 50.0 µM 87.2%

N=C1N(c2ccccc2)C(=S)C(=Nc2ccccc2)N1c1ccccc1
active: [1]; [8] 99% | [1]; at 50.0 µM 88.5% | [2]; [8] 99% | [2]; at 50.0 µM 90.8% | [3]; [8] 99% | [3]; at 50.0 µM 84% | [4]; [8] 99% | [4]; at 50.0 µM 82% | [5]; [8] 99% | [5]; at 50.0 µM 84.2% | [6]; [8] 99% | [6]; at 50.0 µM 87.2%
inactive: [1]; [7] 16% | [2]; [7] -4% | [3]; [7] 8% | [4]; [7] 9% | [5]; [7] -33% | [6]; [7] -6%

CCCCN(C(=O)CCl)c1ccccc1
inactive: [1]; [7] 2% | [1]; [8] 13% | [1]; at 50.0 µM 50.3% | [2]; [7] -1% | [2]; [8] 9% | [2]; at 50.0 µM 19.1% | [3]; [7] -4% | [3]; [8] 3% | [3]; at 50.0 µM 54.2% | [4]; [7] 1% | [4]; [8] 5% | [4]; at 50.0 µM 20% | [5]; [7] -9% | [5]; [8] -16% | [5]; at 50.0 µM 34.9% | [6]; [7] 0% | [6]; [8] 10%
active: [6]; at 50.0 µM 73.7%

COc1ccccc1NC(=O)C(/C=N/C(=S)NCCNc1ccc(OC)c(OC)c1)=C(\C)O
inactive: [1]; [7] 1% | [1]; [8] 3% | [1]; at 50.0 µM 9.7% | [2]; [7] -55% | [2]; [8] -10% | [2]; at 50.0 µM -2.25% | [3]; [7] 2% | [3]; [8] -8% | [3]; at 50.0 µM 16.4% | [4]; [7] -22% | [4]; [8] -14% | [4]; at 50.0 µM 43.2% | [5]; [7] 2% | [5]; [8] -27% | [5]; at 50.0 µM 7.25% | [6]; [7] 10% | [6]; [8] -2% | [6]; at 50.0 µM 15.1%

Cc1ccc(S(=O)(=O)N/N=C2/C(=O)c3cccc4cccc2c34)cc1
inactive: [1]; [7] 6% | [1]; at 50.0 µM 64.5% | [2]; [7] -15% | [2]; [8] 64% | [2]; at 50.0 µM 12.8% | [3]; [7] 10% | [3]; at 50.0 µM 55.8% | [4]; [7] 2% | [4]; [8] 39% | [4]; at 50.0 µM 30.5% | [5]; [7] 0% | [5]; [8] 55% | [5]; at 50.0 µM 0.25% | [6]; [7] 33% | [6]; at 50.0 µM 24.8%
active: [1]; [8] 74% | [3]; [8] 76% | [6]; [8] 92%

Cc1[nH]c2ccccc2c1C1Cc2ccccc2N1 (configuration not stated)
inactive: [1]; [7] 14% and 19% | [1]; at 50.0 µM 37.1% and 57.5% | [2]; [7] 12% and 24% | [2]; [8] 14% and 59% | [3]; [7] 16% and 25% | [4]; [7] 10% and 16% | [4]; [8] 6% and 29% | [4]; at 50.0 µM 47.4% and 67.6% | [5]; [7] 9% and 15% | [6]; [7] 15% and 20% | [6]; [8] 37% and 52%
30.6% (inactive) and 94.2% (active): [5]; at 50.0 µM
36.2% (inactive) and 78.5% (active): [2]; at 50.0 µM
69.7% (inactive) and 96.2% (active): [6]; at 50.0 µM
15% (inactive) and 76% (active): [1]; [8]
-12% (inactive) and 76% (active): [5]; [8]
46.3% (inactive) and 81.3% (active): [3]; at 50.0 µM
14% (inactive) and 79% (active): [3]; [8]

Nc1cc2ccccc2c2c1ccc1ccccc12
8% (inactive) and 97% (active): [2]; [8]
inactive: [1]; [7] -159% and 6% | [2]; [7] -48% and 1% | [3]; [7] -66% and 14% | [3]; [8] -18% and 64% | [4]; [7] -56% and -2% | [5]; [7] -64% and -4% | [6]; [7] -125% and 3%
4% (inactive) and 95% (active): [1]; [8]
-2% (inactive) and 96% (active): [5]; [8]
-40% (inactive) and 96% (active): [6]; [8]
24% (inactive) and 95% (active): [4]; [8]
active: [1]; at 50.0 µM 96.5% and 89.7% | [2]; at 50.0 µM 96.9% and 94.2% | [3]; at 50.0 µM 97.8% and 92.5% | [4]; at 50.0 µM 95.3% and 90.5% | [5]; at 50.0 µM 97.6% and 91.4% | [6]; at 50.0 µM 96.4% and 90.7%
